Each structure is given as a SMILES string. Entries with a potency or affinity are not part of this list. The source made the active and inactive calls.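 The calls were made as follows: active = a fitted half-maximal concentration no higher than twice the top valid tested dose, with signal falling as cells die; inconclusive = flat curve between -70% and -30%, or poor fit; inactive = the rest, including signal rising instead of falling.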

The assay in a line: viability loss in HeLa cells – cell-based, ATP luminescence, cherry-pick samples, cytotoxicity control, dose response (AID 687004). To be noted: ATP luminescence (CellTiter-Glo), 48 h; series mostly up to 26 µM.
On to `CCC(=O)N1CCCC1(C)C(=O)Nc1ccc(C)c(C)c1` (stereo unspecified), for which the compound was called inactive.

For the compound `C[C@@H]1CN([C@H](C)CO)C(=O)c2cccc(NC(=O)c3ccncc3)c2O[C@H]1CN(C)C(=O)Nc1ccc(C(F)(F)F)cc1`, the call was inactive.

As to `CC(C)COc1ccc(CNC(=S)NCc2ccccc2)cc1`, the outcome was inactive.

`CC(C)C(=O)N1CCC1(C)C(=O)Nc1ccccc1C(C)(C)C` (stereo unspecified): the call was inactive.

With `CO[C@H]1CC[C@@H]2CCOc3c(C#N)cccc3C(=O)N(C)C[C@@H](OC)[C@@H](C)C(=O)N(C)C[C@@H]1O2`, the call was inactive.

As for `CC(C)c1ccc(OCC(=O)NC(C)c2ccccc2)cc1` (stereo unspecified), the compound was classed as inactive.

Take `COc1ccc(NC(=O)CSc2ncnc3c2cnn3CCc2ccccc2)cc1`: the result was inactive.

Consider `Cc1cccc(C)c1NC(=S)NN(Cc1ccccc1)c1ccccc1`, for which the call was inactive.

As for `CCC(C)(C(=O)Nc1ccccc1C)N(C(=O)CNC(C)=O)c1ccccc1C` (stereo unspecified), the call was inactive.

Consider `CC(C)N1C(=O)C2(OCCCO2)c2cc(Br)ccc21`, for which the outcome was inactive.

`COc1ccc(CN(C)C[C@H]2Oc3ccc(NS(C)(=O)=O)cc3CC(=O)N([C@@H](C)CO)C[C@H]2C)cc1`: the call was inactive.

`CC12CC3CC(C)(C1)CC(C(=O)NC(=S)N1CCCCC1)(C3)C2`: the compound was called inactive.

In the case of `CCc1ccc(C(=O)NC(=S)Nc2ccccc2N2CCOCC2)cc1`, the compound was classed as inactive.

Regarding `O=C(C[C@@H]1CC[C@@H]2[C@H](COC[C@@H](O)CN2C(=O)Nc2ccc(Cl)cc2)O1)NC1Cc2ccccc2C1`, the compound was called inactive.

As for `Cc1ccc(N(C(=O)C2CCC(=O)N2)C2(C(=O)NC3CCCC3)CCCCC2)cc1` (stereo unspecified), the compound was called inactive.

Regarding `O=C(NC[C@H]1[C@H](c2ccccc2)[C@H](CO)N1C(=O)Cc1cccnc1)C1CCC1`, the call was inactive.

The values are drawn from PubChem BioAssay.
